Inconclusive results are not listed. Unmarked numbers belong to inactive results. Calls follow the shape of the dose curve; as a rule, active = well fitted inhibition curve with a large enough effect; inconclusive = small, poorly fitted or top-dose-only effect; inactive = no such curve, though single readings can be large or run the other way.
Molecular target: Polyunsaturated fatty acid lipoxygenase ALOX15 (Homo sapiens) (UniProt P16050)
Assay: Confirmation qHTS Assay for Inhibitors of 15-hLO (15-human lipoxygenase)
Conditions: purified enzyme, xylenol orange hydroperoxide absorbance; hits give low values
From the text: Assay Provider: Holman, T.R., University of California, Santa Cruz Screening Center PI: Austin, Christopher P. Screening Center: NIH Chemical Genomics Center Human lipoxygenase 15hLO-1 is a member of the closely related lipoxygenase family of enzymes which catalyze the site-specific oxidation of arachidonic acid to various hormone precursor molecules and as such is a candidate for drug development in a variety of disease areas, such as cancer and inflammation. Inhibition of 15hLO-1 activity was screened by utilizing arachidonic acid as a substrate. The extent of hydroperoxide product formation was measured by a secondary chromogenic reaction in which xylenol orange (XO, Sigma-Aldrich, cat. number 39,818-7) reacts with the ferric ions produced from the reaction between the hydroperoxide and ferrous ions. The Fe(III)-XO complex is characterized with red-shifted absorbance at 560 nm. A purified preparation of human 15hLO-1 was supplied by Professor Ted Holman, University of California, Santa Cruz. This assay includes some confirmation and follow-up compounds for related primary screening assay AID 887.
Assay Protocol: Buffer: 25 mM Hepes pH 7.5, 0.01% Triton X-100. […] The absorbance at 405 and 573 nm were measured using ViewLux (Perkin-Elmer) High-throughput CCD imager and absorbance protocol settings. The 573-to-405 absorbance ratio was used to compute reaction progress.

Sequence of Polyunsaturated fatty acid lipoxygenase ALOX15 (Homo sapiens) (P16050 whole entry, looked up): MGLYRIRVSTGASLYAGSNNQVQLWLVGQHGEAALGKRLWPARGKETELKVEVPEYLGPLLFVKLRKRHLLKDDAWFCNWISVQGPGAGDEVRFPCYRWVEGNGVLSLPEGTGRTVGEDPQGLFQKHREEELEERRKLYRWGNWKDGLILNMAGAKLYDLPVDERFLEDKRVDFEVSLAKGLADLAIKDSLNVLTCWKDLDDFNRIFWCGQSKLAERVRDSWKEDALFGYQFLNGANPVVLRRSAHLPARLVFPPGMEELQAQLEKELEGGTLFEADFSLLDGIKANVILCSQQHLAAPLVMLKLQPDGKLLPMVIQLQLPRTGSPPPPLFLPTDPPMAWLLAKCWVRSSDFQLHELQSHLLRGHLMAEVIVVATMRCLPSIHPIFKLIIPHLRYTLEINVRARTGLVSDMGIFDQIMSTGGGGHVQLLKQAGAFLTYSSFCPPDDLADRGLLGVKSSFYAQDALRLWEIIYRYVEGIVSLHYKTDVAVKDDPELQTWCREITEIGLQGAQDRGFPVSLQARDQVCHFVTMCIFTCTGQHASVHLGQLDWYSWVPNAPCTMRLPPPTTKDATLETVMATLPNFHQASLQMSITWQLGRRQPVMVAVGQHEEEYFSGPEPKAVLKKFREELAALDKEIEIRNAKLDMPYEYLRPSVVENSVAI

## CCC(C)C(=O)c1c(O)c(C)c2oc3c(C)c(O)c(C(=O)C(C)CC)c(O)c3c2c1O (stereo unspecified)
  max response: -17.1%

— PubChem BioAssay AID2157 (National Center for Advancing Translational Sciences (NCATS), 2009)
